Measurements published in the supplement of paper PMC11383364.
± gives the standard deviation of the averaged measurements.

System: SUM149
Experiment: percent difference in area under dose-response curve of relative cell number, RPMI vs HPLM; higher = drug relatively more effective in HPLM than RPMI (negative = less effective in HPLM)
Details: treatment time: 72 h; dose range: 10-point, 1 nM to 20 µM; media compared: RPMI vs HPLM

Compound	percent difference in area under dose-response curve
N#Cc1c(NC(=O)c2cccc3ccccc23)sc2c1CCCC2 [JNK_Inhibitor_IX]	-13.1%
OC(c1cc(C(F)(F)F)nc2c(C(F)(F)F)cccc12)C1CCCCN1 (configuration not stated) [Mefloquine]	3.47%
COc1cc(OC)c(/C=C/S(=O)(=O)Cc2ccc(OC)c(NCC(=O)O)c2)c(OC)c1 [Rigosertib]	-46.7%
Cn1cc(CNCC2CCN(c3ncc(C(=O)NO)cn3)CC2)c2ccccc21	-19.7%
CO[C@H]1C[C@@H]2CC[C@@H](C)[C@@](O)(O2)C(=O)C(=O)N2CCCC[C@H]2C(=O)O[C@H]([C@H](C)C[C@@H]2CC[C@@H](O)[C@H](OC)C2)CC(=O)[C@H](C)/C=C(\C)[C@@H](O)[C@@H](OC)C(=O)[C@H](C)C[C@H](C)/C=C/C=C/C=C/1C [Rapamycin]	12.8%
CN(Cc1cnc2nc(N)nc(N)c2n1)c1ccc(C(=O)N[C@@H](CCC(=O)O)C(=O)O)cc1 [Abitrexate]	-8.44%
CN(N=O)C(=O)N[C@@H](C=O)[C@@H](O)[C@H](O)[C@H](O)CO [Streptozotocin]	-5.59%
Nc1nc(F)nc2c1ncn2[C@@H]1O[C@H](CO)[C@@H](O)[C@@H]1O [Fludarabine]	-2.56 ± 3.2%
Nc1nc(F)nc2c1ncn2[C@@H]1O[C@H](COP(=O)(O)O)[C@@H](O)[C@@H]1O [Fludarabine_Phosphate]	-16.9%
Cn1cnc2c(F)c(Nc3ccc(Br)cc3Cl)c(C(=O)NOCCO)cc21	-3.35%
O=C(NCCCNc1nc(Nc2cccc(NC(=O)N3CCCC3)c2)ncc1I)c1cccs1	-9.09%
Cc1cc(NC(=O)c2cccc(NC(=O)/C=C/CN(C)C)c2)ccc1Nc1nccc(-c2cccnc2)n1	7.32%
CC(C)(C)c1cc(NC(=O)Nc2ccc(-c3cn4c(n3)sc3cc(OCCN5CCOCC5)ccc34)cc2)no1 [Quizartinib]	-0.334%
COc1cc2c(N3CCN(C(=O)Nc4ccc(OC(C)C)cc4)CC3)ncnc2cc1OCCCN1CCCCC1 [Tandutinib]	-4.18%
c1cc(-c2cnn3cc(-c4ccc(OCCN5CCCCC5)cc4)cnc23)ccn1 [Dorsomorphin]	-2.35%
C[C@@H](O[C@H]1OCCN(Cc2n[nH]c(=O)[nH]2)[C@H]1c1ccc(F)cc1)c1cc(C(F)(F)F)cc(C(F)(F)F)c1 [Aprepitant]	-2%

Compound	percent difference in area under dose-response curve
CCOC(=O)[C@@H](N)CCC(=O)N[C@@H](CSCc1ccccc1)C(=O)N[C@@H](C(=O)OCC)c1ccccc1 [Telintra]	2.03%
CNC(=O)c1cc(Oc2ccc(NC(=O)Nc3cc(C(C)(C)C)nn3-c3ccc4ncccc4c3)c(F)c2)ccn1	-8.43%
CN1CCN(c2ccc3nc(-c4c(N)c5c(F)cccc5[nH]c4=O)[nH]c3c2)CC1 [Dovitinib]	-0.391%
COc1cc([C@@H]2c3cc4c(cc3[C@@H](O[C@@H]3O[C@@H]5CO[C@@H](c6cccs6)O[C@H]5[C@H](O)[C@H]3O)[C@H]3COC(=O)[C@H]23)OCO4)cc(OC)c1O [Teniposide]	-42.7%
O=C(Cc1ccc(-c2ccc(OCCN3CCOCC3)cc2)cn1)NCc1ccccc1	-13.1%
CCCCCCCC/C=C\CCCCCCCC(=O)NCCO [Oleylethanolamide]	2.18%
N#CC[C@H](C1CCCC1)n1cc(-c2ncnc3[nH]ccc23)cn1 [SRuxolitinib]	-0.914%
CC(C)(C#N)c1cc(Cn2cncn2)cc(C(C)(C)C#N)c1 [Anastrozole]	-1.33%
COC1=C2C[C@@H](C)C[C@H](OC)[C@H](O)[C@@H](C)/C=C(\C)[C@H](OC(N)=O)[C@@H](OC)/C=C\C=C(/C)C(=O)NC(=CC1=O)C2=O [Geldanamycin]	-5.2%
N#CCNC(=O)c1ccc(-c2ccnc(Nc3ccc(N4CCOCC4)cc3)n2)cc1	7.22%
Nc1cc(C(F)(F)F)c(-c2cc(N3CCOCC3)nc(N3CCOCC3)n2)cn1	-2.14%
COc1cc2/c(=N/c3ccc(Br)cc3F)nc[nH]c2cc1OCC1CCN(C)CC1 [Vandetanib]	-3.62%
O=C(O)c1ccc(-c2c[nH]c3ncc(-c4ccccc4)cc23)cc1C1CCCC1	-9.42%
N[C@H](C(=O)O)[C@@H]1CC(Cl)=NO1 [Acivicin]	9.22%
CC(C)C[C@@H](C(=O)N[C@H](C(=O)OC1CCCC1)c1ccccc1)[C@H](O)C(=O)NO	-3.27%
CC1(C)C=C(CN2C/C(=C\c3ccc(F)cc3)C(=O)/C(=C/c3ccc(F)cc3)C2)C(C)(C)N1O	2.04%
